# Shown are actives, neighbours in structure and some others; about 5.1% of the full set was active somewhere.
# NR3A LBD binder: modulators (binders) of human NR3A ligand-binding domain | NR3A LBD differential scanning fluorimetry, Tm shift; 0% = protein alone, 100% = glycine-bound protein | Tm shift relative to glycine control, % at 25 µM | 2.5% of 340,000 active;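 active means melting temperature shift of at least 10% of the positive control shift, at one fixed dose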
# CRFR2-BP ag: agonists of human CRF-binding protein/CRF-R2 receptor complex. HEK293 CRF-R2/CRF-BP, calcium dye fluorescence (FLIPR); percent of saturating CRF peptide response. activation, % at 13.2 µM. 0.46% of 350,000 active. AID 588473;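 active means activation of at least 50%, plus an integration ratio under a set limit after plate pattern correction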;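 further: plate controls were neutral control wells without compound for no effect and CRF at EC100 for full effect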
# CRFBP-R2 block: antagonists of CRF-binding protein/CRF-R2 receptor complex; HEK293 CRF-R2/CRF-BP, CRF-induced calcium fluorescence; inhibition, % at 11.8 µM; 0.59% of 350,000 active; AID 588475;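 active means inhibition of the ligand-induced calcium signal above about 50% at the single tested concentration, limit read from the data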
# TMEM16A act: activators or potentiators of mouse TMEM16A chloride channel. B-score at 10 µM. 0.3% of 340,000 active. Q8BHY3. HEK293 TMEM16A/YFP-H148Q/I152L, iodide quench fluorescence; hits give low values. AID 623877;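 active means fluorescence-ratio B-score plate-corrected deviation score at least 3 library SD below zero, with starting fluorescence score within 5 deviations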;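 further: channel opened by trigger with iodide after compound preincubation; score built on the fluorescence ratio of max minus min over baseline; more negative score means more quench and so TMEM16A activation or potentiation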
# Target sequence (Q8BHY3 whole entry, looked up): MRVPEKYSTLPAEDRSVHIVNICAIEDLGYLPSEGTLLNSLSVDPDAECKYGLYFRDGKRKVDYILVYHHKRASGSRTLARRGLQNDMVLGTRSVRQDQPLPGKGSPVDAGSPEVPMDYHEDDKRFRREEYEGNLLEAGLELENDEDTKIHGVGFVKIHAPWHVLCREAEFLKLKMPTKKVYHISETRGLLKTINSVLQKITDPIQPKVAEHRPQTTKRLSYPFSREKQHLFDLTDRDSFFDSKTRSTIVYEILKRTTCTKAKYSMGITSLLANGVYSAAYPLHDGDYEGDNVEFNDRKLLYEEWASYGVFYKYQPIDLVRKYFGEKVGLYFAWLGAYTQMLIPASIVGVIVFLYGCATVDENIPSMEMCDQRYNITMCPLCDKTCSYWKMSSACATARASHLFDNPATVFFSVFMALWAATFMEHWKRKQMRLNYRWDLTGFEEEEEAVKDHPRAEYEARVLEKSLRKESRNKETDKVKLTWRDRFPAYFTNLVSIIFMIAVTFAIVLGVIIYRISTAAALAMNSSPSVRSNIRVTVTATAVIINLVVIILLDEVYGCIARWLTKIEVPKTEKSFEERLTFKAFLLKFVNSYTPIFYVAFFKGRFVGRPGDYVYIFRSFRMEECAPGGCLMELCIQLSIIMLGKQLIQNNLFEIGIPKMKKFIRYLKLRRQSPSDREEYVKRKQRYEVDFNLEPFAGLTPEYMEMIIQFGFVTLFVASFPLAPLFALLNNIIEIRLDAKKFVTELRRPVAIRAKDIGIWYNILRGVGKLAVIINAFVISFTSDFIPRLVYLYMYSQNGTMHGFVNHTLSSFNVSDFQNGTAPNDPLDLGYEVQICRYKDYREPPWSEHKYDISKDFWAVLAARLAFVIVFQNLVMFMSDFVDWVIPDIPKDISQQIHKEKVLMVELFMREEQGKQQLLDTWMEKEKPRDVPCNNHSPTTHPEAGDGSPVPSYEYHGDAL
# TMEM16A inh: inhibitors of mouse TMEM16A calcium-activated chloride channel. normalized B-score (activity score, 25-100; higher = stronger inhibition) at 10 µM. 1.2% of 310,000 active. HEK293 TMEM16A/YFP iodide influx fluorescence, ionomycin. Q8BHY3;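 active means ratio plate-corrected score three or more library SD toward inhibition, starting fluorescence score within five deviations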;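 further: score derived from kinetic fluorescence span divided by baseline fluorescence per well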
# MPTP inh: inhibitors of mitochondrial permeability transition pore. isolated mouse mitochondria, Ca2+ swelling absorbance, 30 min. inhibition, % at 10 µM. 1.4% of 360,000 active. AID 602449;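 active means inhibition of 50% or more, scaled per plate between neutral and stimulator controls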;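 further: 0% = DMSO wells given calcium and 100% = 1 mM EGTA wells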
# Rh123 counter: Rhodamine 123 counter-screen of mitochondrial pore hits | shares compounds with MPTP inh | isolated mitochondria, membrane potential, Rhodamine 123 fluorescence | inhibition, % at 10 µM | 78% of 5,000 active | AID 624504; in the data active means inhibition above about 22%;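 further: 0% = DMSO vehicle and 100% = positive control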
# MPTP abs DR: dose response confirmation of mitochondrial permeability transition pore inhibitors; IC50, µM; shares compounds with MPTP inh; isolated mitochondria swelling, absorbance; 58% of 780 active; in the data active means IC50 below about 20 µM
# MPTP cs DR: MPTP inhibitor counter-screen activity, dose response; 49% of 780 active; IC50, µM; shares compounds with MPTP inh; isolated mitochondria counterscreen, fluorescence read-out; in the data active means IC50 below about 80 µM
# The depositor's hits bear a star; i = inactive; / = no result given; + = active, no number.
SMILES,NR3A LBD binder,CRFR2-BP ag,CRFBP-R2 block,TMEM16A act,TMEM16A inh,MPTP inh,Rh123 counter,others
Cn1nc(C(F)(F)F)c(-c2cccc(C(F)(F)F)c2)c1NC(=O)Nc1ccc(F)cc1,2.9,7.0,24.1,i,i,78.8*,81.7*,
COc1ccc(C(C)(C)C)cc1NC(=O)COC(=O)CSCc1c(C)noc1C,-1.0,-3.2,-5.0,i,/,1.1,/,
CCOC(=O)c1sc(NC(=O)Nc2ccccc2Cl)cc1C,28.0*,7.3,10.1,i,i,72.3*,60.0*,
O=C(CSCc1ccc(Cl)cc1)NCCSCc1ccco1,0.5,-0.5,6.5,i,i,1.0,/,
O=C(Cc1ccc2c(c1)OCCO2)Nc1cc(Cl)ccc1N1CCOCC1,0.3,0.3,-1.0,i,/,0.4,/,
CCN(CC)CCNC(=O)CS(=O)Cc1nc(-c2ccc(Cl)cc2)oc1C (stereo unspecified),0.3,-1.6,-12.7,i,i,-1.0,/,
COc1cc2ncnc(NCc3ccccc3)c2cc1OC,-1.3,2.8,-21.3,i,i,-1.6,/,
O=C(Cc1ccc(S(=O)(=O)N2CCCCC2)s1)Nc1cccc2ccccc12,-1.5,0.2,-18.0,i,i,+,3.9,MPTP abs DR=>100;MPTP cs DR=>80
CCCCOc1ccc(CSc2nc(C)[nH]c2[N+](=O)[O-])cc1[N+](=O)[O-],3.3,-1.5,2.9,i,i,56.0*,74.8*,
O=C(N/N=C/c1cccc(C(F)(F)F)c1)c1ccccc1O,2.2,6.6,30.7,i,i,64.8*,54.9*,
COc1ccc(N=c2cc(-c3ccc(O)cc3)oc3ccccc23)cc1,-1.1,-0.8,-12.5,i,i,68.5*,72.8*,
CC(C)NC(=O)Cn1cc(S(=O)(=O)N2CCCC2)c(S(=O)(=O)N2CCCC2)c1,0.4,1.7,-6.2,i,i,-0.7,/,
O=C(Cc1ccc(Br)cc1)NCCc1ccc(Cl)cc1Cl,0.2,-1.8,42.3,i,i,50.2*,68.0*,
COc1ccc(-n2c(SCCNCCO)nc3sc4c(c3c2=O)CCCC4)cc1,0.6,1.7,-6.7,i,i,76.5*,-19.8,MPTP abs DR=8.33*;MPTP cs DR=>80
Cc1cc(C(=O)Nn2c(C3CCCCC3)nc3ccccc3c2=O)ccc1[N+](=O)[O-],3.3,7.8,-3.1,i,i,53.2*,77.0*,
COc1ccc(C(=O)COC(=O)c2c(-c3ccccc3)noc2C)c(OC)c1,2.5,3.4,13.1,i,i,1.6,/,
CCN(CC)CCOC(=O)c1cc(Cl)c(N)cc1OC,-1.3,2.1,-3.6,i,i,1.7,/,
COc1cc(C(O)c2nc(-c3cccs3)cs2)ccc1F (stereo unspecified),/,/,/,/,/,0.6,/,
O=C(c1ccccc1)N1CCC(c2nc(-c3ccc(S(=O)(=O)NCC4CCCO4)cc3)no2)CC1 (stereo unspecified),-1.1,1.8,6.2,i,25*,52.7*,61.5*,
CCOC(=O)c1cnc(SCC(=O)Nc2cc(OC)cc(OC)c2)nc1N,7.5,-1.9,6.1,i,i,86.7*,49.1*,
CCc1cccc(NC(=O)COC(=O)CSc2ccc(C)cc2)c1,/,0.1,6.7,/,/,0.7,/,
O=C(Cc1ccc(Cl)cc1)Nc1ccc(Br)cn1,0.9,-4.0,-0.6,i,i,3.1,/,
COc1ccc(/C=N/Nc2cc(N3CCCC3)nc(N3CCCC3)n2)cc1,3.2,1.6,-78.8,-18.5*,i,77.2*,81.8*,
COc1ccc(Cc2nnc(NC(=O)Nc3cccc(OC)c3)s2)cc1,0.9,0.7,-12.1,i,i,0.7,/,
CC(C)(C)C(=O)NCC12C=CC(O1)C1C(=O)N(c3ccccc3)C(=O)C12 (stereo unspecified),1.8,0.0,-11.0,i,i,-0.3,/,
SMILES,NR3A LBD binder,CRFR2-BP ag,CRFBP-R2 block,TMEM16A act,TMEM16A inh,MPTP inh,Rh123 counter,others
CC(=O)Oc1c(C)cc(Cl)cc1C(=O)Nc1ccc([N+](=O)[O-])cc1Cl,-2.8,83.0*,29.6,i,100*,84.8*,90.9*,
O=[N+]([O-])c1cccc(S(=O)(=O)NCc2ccncc2)c1,-0.2,2.2,6.2,i,i,81.7*,60.4*,
COc1ccccc1/C=C/CN1CCC(n2nccc2NC(=O)CCc2ccccc2)CC1,-1.6,0.2,3.6,i,i,73.6*,108.6*,
Cc1ccc(NC(=O)CC2S/C(=N/N=C3/NC(=O)CS3)NC2=O)cc1 (stereo unspecified),0.7,-0.3,-1.7,i,i,0.6,/,
COC(=O)C1=NN(C(=O)c2ccccc2)C(C)(O)C1 (stereo unspecified),-1.3,-1.2,19.4,i,i,-1.1,/,
CC(C)(C)OC(=O)N/N=C/c1cc(N=Nc2ccccc2)ccc1O,5.9,-0.9,-13.1,i,i,95.9*,68.8*,
CCN(CC)S(=O)(=O)c1cccc(-c2nn(-c3ccccc3)cc2/C=C(\C#N)C(=O)NCc2ccco2)c1,2.1,2.2,-13.3,i,i,0.7,/,
Cc1cc(C)cc(NC(=S)/N=C(\N)Nc2nc(C)c3ccccc3n2)c1,-14.3,-0.4,7.4,i,i,56.3*,-8.7,MPTP abs DR=>100;MPTP cs DR=>80
O=C(Nc1ccc(-c2nc3ccccc3o2)cc1)c1ccc(N2CCOCC2)c([N+](=O)[O-])c1,14.2*,11.8,-23.7,i,25*,87.0*,64.2*,
O=C(/C=C/c1ccc(Br)cc1)NC(=O)c1ccccc1O,3.5,18.6,44.6,i,i,102.5*,88.4*,
O=C(NCc1ccc(Cl)cc1)c1n[nH]c([N+](=O)[O-])c1Cl,-3.9,-2.3,16.9,i,i,76.0*,90.7*,
O=C(NNC(=S)Nc1ccc(Cl)cc1Cl)c1ccncc1,2.4,-1.9,-28.8,i,i,63.3*,15.4,MPTP abs DR=i;MPTP cs DR=42.4*
CN(c1ccccc1)c1nc(N)c([N+](=O)[O-])c(Nc2ccccc2F)n1,0.0,-0.4,-10.3,i,i,1.8,/,
CCC(=O)N(C)C[C@H]1Oc2cc(-c3cccnc3)ccc2S(=O)(=O)N([C@H](C)CO)C[C@H]1C,/,4.1,-8.7,/,/,0.9,/,

# Screens from PubChem BioAssay.
